This is a sample that favours compounds with a hit; in the whole collection about 4.1% have one here.
hgDAF-12 ag: H. glycines DAF-12 receptor agonists, primary screen, cell-based, luminescence, HEK293, GAL4 fusion, UAS-luciferase. HEK293 GAL4-hgDAF12 UAS-luciferase reporter, agonist luminescence; normalized to butyrate control. activation, % at 6.8 µM. actives 1.8% (n = 370,000). AID 687014, 2013;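 active means activation above a cutoff set at the mean of all screened compounds plus 3 SD, cut at about 10% in these data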
ssDAF-12 act: S. stercoralis DAF-12 nuclear receptor activators, primary screen, cell-based, luminescence, HEK293, GRIP1 co-expression, lit1-tk-luc; HEK293 ssDAF-12/GRIP1 lit1-tk-luc reporter; % of 3 µM dafachronic acid response; actives 1% (n = 370,000); activation, % at 6.8 µM; Nuclear hormone receptor DAF-12 (Strongyloides stercoralis);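 active means activation above the mean over all tested compounds plus 3 SD, cut at about 0.9% in these data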
DAX1 inh-1: DAX1 (NR0B1) inhibitors on StAR promoter, primary screen, cell-based, luminescence, SF-1 (NR5A1), full-length DAX-1; HEK293T StAR-luciferase reporter, SF-1/DAX-1 repression relief; inhibition, % at 6.8 µM; actives 1.1% (n = 370,000);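 active means inhibition above the mean over all tested compounds plus 3 SD, cut at about 3.6% in these data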;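 further: higher inhibition means more luminescence from relief of DAX-1 repression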
DAX1 inh-2: DAX1 (NR0B1) inhibitors, primary screen, cell-based, HEK293, Gal4-DAX1, luciferase luminescence | AID 504766, 2011 | actives 0.99% (n = 340,000) | inhibition, % at 6.75 µM | HEK293 Gal4-DAX1 luciferase reporter | Nuclear receptor subfamily 0 group B member 1 (Homo sapiens), P51843;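 active means inhibition above the mean over all tested compounds plus 3 SD, cut at about 4.2% in these data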;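 further: inhibition shows as a rise in luminescence from relieved DAX1 repression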
hcDAF-12 act: H. contortus DAF-12 nuclear receptor activators, primary screen, cell-based, luminescence, HEK293, lit1-tk-luc reporter; HEK293 hcDAF-12 lit1-tk-luc reporter; 0% DMSO, 100% Δ7-dafachronic acid; activation, % at 6.8 µM; actives 1.4% (n = 370,000);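 active means activation above the mean of all tested compounds plus 3 SD, cut at about 5.5% in these data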
DAX1 inh confirm: DAX1 (NR0B1) inhibitors relieving SF-1 repression, confirmation, cell-based, luminescence, HEK293T, full-length DAX-1, SF-1 activated StAR promoter; shares compounds with DAX1 inh-1; HEK293T StAR-promoter luciferase reporter, SF-1/DAX-1 repression; inhibition, % at 6.8 µM; actives 87% (n = 2,400); AID 652134, 2013;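 active means inhibition above the average of every tested compound plus 3 SD, cut at about 3.8% in these data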
Target sequence (P51843 whole entry, looked up): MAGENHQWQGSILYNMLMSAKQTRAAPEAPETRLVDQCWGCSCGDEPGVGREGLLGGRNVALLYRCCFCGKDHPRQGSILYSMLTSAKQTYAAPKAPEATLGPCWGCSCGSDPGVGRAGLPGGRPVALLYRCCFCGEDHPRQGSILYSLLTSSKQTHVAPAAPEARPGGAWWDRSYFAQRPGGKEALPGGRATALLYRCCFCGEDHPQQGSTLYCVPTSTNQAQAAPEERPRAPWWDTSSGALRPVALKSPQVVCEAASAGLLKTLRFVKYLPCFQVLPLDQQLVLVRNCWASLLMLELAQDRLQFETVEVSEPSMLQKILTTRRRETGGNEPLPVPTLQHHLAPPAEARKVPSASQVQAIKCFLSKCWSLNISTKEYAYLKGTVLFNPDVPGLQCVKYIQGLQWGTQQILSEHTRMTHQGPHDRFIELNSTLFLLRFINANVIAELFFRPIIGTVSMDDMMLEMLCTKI
SF1 mutant ctr: StAR reporter signal changes without DAX1, counter-screen for DAX1 inhibitor project, cell-based, luminescence, AF-2 mutant SF-1, transactivation; actives 78% (n = 2,400); AID 652136, 2013; shares compounds with DAX1 inh-1; inhibition, % at 6.8 µM; HEK293 StAR-luciferase, SF-1 AF2 mutant;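 active means inhibition above the mean of all tested compounds plus 3 SD, cut at about 3% in these data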
LXR ag: LXR agonists, Gal4 luciferase reporter, confirmation, counter-screen for hcDAF-12 agonist project, cell-based, luminescence, HEK293, H. contortus campaign | AID 743027, 2013 | shares compounds with hcDAF-12 act | 3,400 tested, under 10 active | activation, % at 6.8 µM | HEK293 Gal4-LXR tk-luc reporter, 24 h; normalized: DMSO 0%, positive control 100%;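 active means mean percent activation of the reporter above a cutoff set as the average over tested compounds plus their standard deviation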
hcDAF12 conf: H. contortus DAF-12 receptor agonists, confirmation, cell-based, luminescence, HEK293, lit1-tk-luc, triplicate; shares compounds with hcDAF-12 act; AID 743032, 2013; activation, % at 6.8 µM; HEK293 hcDAF-12 lit1-tk-luc reporter; % of Δ7-dafachronic acid response; actives 61% (n = 3,400);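 active means mean activation across triplicate tests above the threshold derived from the earlier primary screen, cut at about 5.5% in these data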
Large screens that a line does not name were inactive (follow-up assays come after a bar, where shown).

Cn1c(/C=C/c2ccccc2)nc2ccccc21	hgDAF-12 ag 11, DAX1 inh-1 4.6, hcDAF-12 act 9.0 | DAX1 inh confirm 6.6 | SF1 mutant ctr inactive | LXR ag inactive | hcDAF12 conf 14
CN(C)c1ccc(-c2nc3ccccc3c(=O)[nH]2)cc1	hgDAF-12 ag 15, DAX1 inh-1 5.0, hcDAF-12 act 10 | DAX1 inh confirm 15 | SF1 mutant ctr 4.5 | LXR ag inactive | hcDAF12 conf 12
Cc1ccc(N2CC(O)(c3cccs3)[N+]3=C2CCCC3)cc1 (stereo unspecified)	none
C#Cc1cccc(OCC(C)CN2CCC(C(O)(c3ccccc3)c3ccccc3)CC2)c1 (stereo unspecified)	none (no result: DAX1 inh-2)
CCC(=O)N1CCc2cc(Br)c(S(=O)(=O)N3CCC(C(=O)NCCCOC(C)C)CC3)cc21	none (no result: DAX1 inh-2)
CCCc1nc2c3ccccc3ccn2c1CC(C)(C)C	none (no result: DAX1 inh-2)
O=C(NCCc1ccccc1)c1ccccc1NC(=O)C1CC=CCC1C(=O)O (stereo unspecified)	hgDAF-12 ag 11, ssDAF-12 act 1.2, DAX1 inh-1 4.7, hcDAF-12 act 11 | DAX1 inh confirm 7.6 | SF1 mutant ctr 7.5 | LXR ag inactive | hcDAF12 conf 7.2
C=CCN(CC#Cc1ccccc1)Cc1ccc2c(c1)OCO2	none (no result: DAX1 inh-2)
Fc1ccc(-c2cn3cc(C(F)(F)F)cc(Cl)c3n2)cc1	hgDAF-12 ag 12, ssDAF-12 act 3.7, DAX1 inh-1 6.0, DAX1 inh-2 4.9, hcDAF-12 act 19 | DAX1 inh confirm 17 | SF1 mutant ctr 8.8 | LXR ag inactive | hcDAF12 conf 22
Cc1nnc(-c2ccccc2)o1	none
CC1CCC(NC(=O)Cn2c(=O)[nH]c3ccsc3c2=O)CC1 (stereo unspecified)	none
O=C1C[C@@H]2C(=O)N(c3ccccc3)C(=O)[C@@H]2[C@@H]2CN(S(=O)(=O)c3ccccc3)[C@@H](c3ccccc3)[C@H]12	none (no result: DAX1 inh-2)
O=C(COc1ccc(Cl)cc1Cl)Nc1ccc(Cl)cn1	hgDAF-12 ag 11, DAX1 inh-1 6.2, hcDAF-12 act 8.8 | DAX1 inh confirm 8.3 | SF1 mutant ctr 3.5 | LXR ag inactive | hcDAF12 conf 8.1
CC(C)N1CCCCC(NC(=O)Cc2ccccc2)C1=O (stereo unspecified)	none (no result: DAX1 inh-2)
Clc1ccc(OCc2nc(-c3ccncc3)no2)c(Br)c1	hgDAF-12 ag 13, ssDAF-12 act 1.2, DAX1 inh-1 5.9, hcDAF-12 act 8.3 | DAX1 inh confirm 12 | SF1 mutant ctr 8.5 | LXR ag inactive | hcDAF12 conf 6.2
CCCc1nc2nc(C)c(NS(=O)(=O)c3ccc(C4CCCCC4)cc3)c(=O)n2[nH]1	none
Cc1cccnc1Nc1nc(-c2ccccn2)cs1	none
O=C(Nc1ccc(N2CCCC2)cc1)c1cccc(F)c1	hgDAF-12 ag 11, DAX1 inh-1 4.6, hcDAF-12 act 8.8 | DAX1 inh confirm 10 | SF1 mutant ctr inactive | LXR ag inactive | hcDAF12 conf 5.7
O=C(Nc1nc2c(F)cc(F)cc2s1)c1ccco1	hgDAF-12 ag 12, DAX1 inh-1 5.6, hcDAF-12 act 9.1 | DAX1 inh confirm 11 | SF1 mutant ctr 6.3 | LXR ag inactive | hcDAF12 conf inactive
COc1ccc2nc(SC(C)C(=O)NC3CCCCC3)[nH]c2c1 (stereo unspecified)	none
COc1ccc(/C=N/NC(=O)C[n+]2ccccc2)c(OC)c1OC	none
CCCc1c(-c2ccc(F)cc2F)ncn1Cc1cccc(-c2ccccc2)c1	none (no result: DAX1 inh-2)
Cc1ccc(Cn2cc(CN3[C@@H](Cc4ccccc4)COc4cc(Br)ccc4S3(=O)=O)nn2)cc1	none (no result: DAX1 inh-2)
O=C(NC(=S)Nc1cccc([N+](=O)[O-])c1)c1ccccc1	none (no result: DAX1 inh-2)
COc1ccc(/C(N)=N/OC(=O)c2cccs2)cc1	hgDAF-12 ag 12, ssDAF-12 act 4.4, DAX1 inh-1 5.2, hcDAF-12 act 10 | DAX1 inh confirm 14 | SF1 mutant ctr 9.6 | LXR ag inactive | hcDAF12 conf inactive
Cc1nc2cc(NC(=O)N3c4ccccc4CC3C)ccc2n1C (stereo unspecified)	ssDAF-12 act 1.3, DAX1 inh-1 6.0, hcDAF-12 act 6.9 | DAX1 inh confirm 18 | SF1 mutant ctr 7.7 | LXR ag inactive | hcDAF12 conf 8.2
CC(C)(C)c1ccc(/C=N/NC(=O)C2CCCC2)cc1	none
COc1ccc(-c2cn3ccc4ccccc4c3n2)cc1	hgDAF-12 ag 18, ssDAF-12 act 5.2, DAX1 inh-1 7.1, hcDAF-12 act 23 | DAX1 inh confirm 19 | SF1 mutant ctr 9.6 | LXR ag inactive | hcDAF12 conf 23
Fc1ccc(-c2nc3n(n2)Cc2ccccc2-3)cc1	hgDAF-12 ag 18, ssDAF-12 act 4.2, DAX1 inh-1 5.5, hcDAF-12 act 18 | DAX1 inh confirm 14 | SF1 mutant ctr 8.6 | LXR ag inactive | hcDAF12 conf 16
Cc1cc(C)cc(NC(=O)c2cc(Cl)sc2Cl)c1	none
O=C(/C=C/c1cccs1)N1CCc2ccccc21	hgDAF-12 ag 28, ssDAF-12 act 3.6, DAX1 inh-1 7.3, hcDAF-12 act 20 | DAX1 inh confirm 19 | SF1 mutant ctr 8.4 | LXR ag inactive | hcDAF12 conf 21
Cc1cc(C(=O)COC(=O)C2=COCCO2)c(C)n1-c1cccc(F)c1	hgDAF-12 ag 11, ssDAF-12 act 1.0, DAX1 inh-1 9.3, hcDAF-12 act 7.2 | DAX1 inh confirm 13 | SF1 mutant ctr 4.0 | LXR ag inactive | hcDAF12 conf inactive
